Measured values: PubChem BioAssay (NCATS)
Inconclusive results are not listed. Unless noted, calls come from the whole dose curve; as a rule, active = well fitted curve in either direction with a large enough effect (not every such curve was filed as active); inconclusive = small, poorly fitted or top-dose-only effect, or another doubt; inactive = flat fitted curve, though single readings scatter.

Key:
[1] = AP1 Signaling Pathway (AID 357); conditions: ME-180 AP-1-bla reporter, EGF-induced, beta-lactamase ratio, 5 h; at 17.2 µM (top of the series) unless noted; note: % is set by controls: 0 for no effect and ±100 for the full control effect
Method in brief: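 ME-180 cells with beta-lactamase reporter under AP-1 response element, stimulated with EC50 EGF; compounds tested in titration series, 5 h at 37 °C. CCF4 substrate added 2.5 h at room temperature; 460/530 nm emission ratio gave %activity and AC50.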

[2] = Stat Signaling Pathway (AID 446); conditions: ME-180 SIE beta-lactamase reporter, IL-6 stimulated, 5 h; at 17.2 µM (top of the series) unless noted;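 note: ME-180 cervical cancer cells given 40 pM IL-6 alongside compound; SIE-controlled beta-lactamase reporter measured as 460/530 nm FRET emission ratio; % is set by controls: 0 for no effect and ±100 for the full control effect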
Method in brief: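 Screening format detects activators and inhibitors alike: ME-180 SIE-bla cells stimulated at 40 pM IL-6 for 5 hrs with compound, then dual-emission beta-lactamase read at 405 nm excitation.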

[3] = biological target: Glucocorticoid receptor (Homo sapiens) (UniProt P04150); test: GR-GFP Redistribution (AID 450;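 active = compounds whose dose series gives a full or clear partial fitted curve of increased nuclear translocation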; note: potency is the fitted concentration of half-maximal effect)
Glucocorticoid receptor (Homo sapiens), sequence (P04150 whole entry, looked up): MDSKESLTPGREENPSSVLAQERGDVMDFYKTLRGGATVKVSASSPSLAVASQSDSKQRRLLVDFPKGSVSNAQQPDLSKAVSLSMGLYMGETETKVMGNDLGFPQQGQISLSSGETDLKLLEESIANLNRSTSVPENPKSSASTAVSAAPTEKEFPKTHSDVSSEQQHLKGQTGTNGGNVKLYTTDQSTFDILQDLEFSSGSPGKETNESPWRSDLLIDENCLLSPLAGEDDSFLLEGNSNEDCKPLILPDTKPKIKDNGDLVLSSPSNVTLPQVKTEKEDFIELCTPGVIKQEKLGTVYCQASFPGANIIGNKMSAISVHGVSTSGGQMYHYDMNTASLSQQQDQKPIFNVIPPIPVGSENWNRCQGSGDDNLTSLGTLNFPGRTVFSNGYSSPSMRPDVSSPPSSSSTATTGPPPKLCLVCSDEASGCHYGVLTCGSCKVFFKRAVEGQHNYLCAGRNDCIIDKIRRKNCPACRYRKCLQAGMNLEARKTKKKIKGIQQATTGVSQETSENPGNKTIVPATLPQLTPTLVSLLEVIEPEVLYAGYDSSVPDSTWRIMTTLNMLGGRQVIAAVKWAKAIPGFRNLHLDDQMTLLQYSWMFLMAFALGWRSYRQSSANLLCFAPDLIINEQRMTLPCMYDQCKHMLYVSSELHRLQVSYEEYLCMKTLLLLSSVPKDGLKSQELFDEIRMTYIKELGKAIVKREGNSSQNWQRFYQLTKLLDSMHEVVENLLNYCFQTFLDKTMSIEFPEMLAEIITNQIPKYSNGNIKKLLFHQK

Cc1c(O)c(CN2CCCCC2)cc2c3c(c(=O)oc12)CCC3
inactive: activity change, negative = inhibition [1] 6.76% | activity, negative = inhibition [2] -1.68% | Potency [3] > 20.6 µM

CCOC(=O)c1cc2c(=O)n3cccc(C)c3nc2n(CCc2ccccc2)c1=N
inactive: activity change, negative = inhibition [1] 9.31% | activity, negative = inhibition [2] 29.4% | Potency [3] > 20.6 µM

Cc1c(CCC#N)c(N2CCN(C3CCCCC3)CC2)n2c(nc3ccccc32)c1C#N
inactive: activity change, negative = inhibition [1] -16.9% | activity, negative = inhibition [2] 9.87% | Potency [3] > 20.6 µM
